Shown are actives, neighbours in structure and some others; about 19% of the full set was active somewhere.
IL1B secr inh – inflammasome signaling inhibition, IL-1 beta readout. activity change, % at 57.5 µM. THP-1 LPS/ATP IL-1B secretion, AlphaLISA, 16 h; hits give low values. 360,000 tested, 4.7% active; in the data active means activity change below about -50%; inconclusive means mostly about -30% to -49%
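THP-1 cells pretreated 1 hr with compounds (up to 57.5 uM final), then stimulated with LPS (250 ng/mL final) plus ATP (1.25 mM final); secreted IL-1B measured by AlphaLISA after 16 hr, decreased signal indicating inhibition.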
DT40 TDP1 CPT – growth inhibition of DT40 Tdp1-/-;hTDP1 cells with camptothecin (screen for TDP1 inhibitors); chicken DT40 Tdp1-/-;hTDP1 cells + 20 nM CPT, ATP luminescence, 48 h; Potency, µM (top dose mostly 46.2 µM), inactives show top-dose activity change, negative = growth inhibition, usual class: inhibitors; 420,000 tested, 12% active; AID 686979; further: potency means the concentration at half of the fitted maximal effect; nearly all actives have a fitted effect of over 55% in size
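Chicken DT40 Tdp1-/- cells stably complemented with human TDP1 were seeded at 400 cells/well in medium containing 20 nM camptothecin, exposed to pin-transferred compounds, and grown at 37 °C for at least 48 hr. Viability was read as ATP luminescence.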
HT1080-NT tox – kills 2HG-producing HT-1080-NT fibrosarcoma cells | HT-1080-NT fibrosarcoma viability, CellTiter-Glo ATP luminescence, 48 h | AID 686970 | Potency, µM (series often up to 46.1 µM), without a hit: top-dose activity, negative = less viability, most hits filed as cytotoxic | 360,000 tested, 1.6% active;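 further: NT is the 2HG producing partner of a matched IDH1 knockdown line; potency means the concentration at half of the fitted maximal effect; 0% = DMSO-treated cells and -100% = media-only wells without cells; nearly all actives have a fitted effect of over 55% in size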
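A 48-hour cytotoxicity screen used HT-1080-NT cells plated 2 hours before compound delivery. ATP-based CellTiter-Glo luminescence measured viability, normalized to DMSO and no-cell controls.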
HT1080 IDH1KD tx – kills HT-1080 cells with IDH1 knockdown; HT-1080 IDH1 knockdown viability, ATP luminescence, 48 h; Potency, µM (titrated, usually from 46.1 µM), for the others: top-dose activity, negative = toxicity, most hits filed as cytotoxic; 360,000 tested, 2% active; AID 686971;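 further: potency means the concentration at half of the fitted maximal effect; 0% = DMSO wells and -100% = cell-free medium wells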
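Assay cells: HT-1080 with IDH1 knockdown, 750 per well, RPMI/5% FBS. Exposure: 48 h at 37 °C following 2 h pre-incubation. Read: CellTiter-Glo luminescence; fitted concentration-response, curve class assigned.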
TDP1 cell noCPT – qHTS for Inhibitors of human tyrosyl-DNA phosphodiesterase 1 (TDP1): qHTS in cells in absence of CPT; DT40 Tdp1-/- hTDP1 cells, no CPT, ATP luminescence, 48 h; 420,000 tested, 15% active; Potency, µM (highest dose often 46.2 µM), for inactives: at the highest dose activity change, negative = growth inhibition, most hits filed as inhibitors; further: potency means the concentration at half of the fitted maximal effect; nearly all actives have a fitted effect of over 55% in size
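Chicken DT40 Tdp1-/- cells complemented with human TDP1, screened without camptothecin (DMSO vehicle only), 400 cells/well. Compounds pin-transferred, cells incubated at 37 °C for at least 48 hr. Growth read as ATP-dependent luminescence (CellTiter-Glo, 30 min at RT).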
The depositor's hits bear a star; u = inconclusive; x = no result given. Unless noted, the call rests on the fitted dose curve; in most records, active means well fitted curve in the direction sought with a large enough effect; inconclusive means small, poorly fitted or top-dose-only effect, or another doubt; inactive means no such curve, though single readings can be large; an effect the other way counts as inactive or inconclusive. Unless noted, on the % scale 0 is the no-effect control and ±100 the full control effect.

SMILES | IL1B secr inh | DT40 TDP1 CPT | HT1080-NT tox | HT1080 IDH1KD tx | TDP1 cell noCPT
CCOC(=O)Cc1csc(NC(=O)CSc2nccn2C)n1 | 4.5 | 6.9% | 1.3% | 9.9% | 23.7%
Cc1ccc(CS(=O)(=O)CCC(=O)NCc2ccccc2Cl)cc1 | -7.8 | -12.0% | 1.5% | 1.4% | 11.2%
Cc1ccc(CNC(=O)c2nnn(CC(=O)Nc3cccc(C)c3C)c2N)cc1 | 24.0 | 14.0% | u | -3.0% | 1.9%
O=C(NCc1ccccc1)c1nc(S(=O)(=O)Cc2ccccc2)ncc1Cl | -97.6* | 2.91µM* | u | u | 2.31µM*
CC1CCc2c(sc3nnn(Cc4ccccc4Cl)c(=O)c23)C1 (configuration not stated) | x | u | x | x | 20.6µM*
CN(C(=S)NC(=O)C12CC3CC(CC(C3)C1)C2)c1ccc(O)cc1 | 38.2 | 5.8µM* | -8.0% | -15.0% | 4.61µM*
CCOC(=O)CCC(=O)N1CCNC(=O)C1 | 19.9 | 7.0% | 12.3% | 10.2% | -11.6%
Cn1c(SCCN2CCCC2)nnc1C1CCN(S(=O)(=O)c2ccc(F)cc2)CC1 | 12.6 | 1.1% | 6.9% | 8.3% | -24.3%
O=C(c1c(F)cccc1Cl)N(Cc1ccco1)C1CCS(=O)(=O)C1 (configuration not stated) | 9.5 | -10.4% | 4.1% | 2.3% | 4.1%
CC(=O)N1c2ccc(S(=O)(=O)NCCc3ccc(S(N)(=O)=O)cc3)cc2CC1C (configuration not stated) | 2.7 | -16.5% | -8.2% | 0.7% | -23.0%
OC(COc1ccccc1)CN(Cc1ccccc1)CC(O)COc1ccccc1 (configuration not stated) | -52.7* | 16.4µM* | u | u | 20.6µM*
CCCNC(=O)C1(C)CCN1C(=O)c1ccccc1CCc1ccccc1 (configuration not stated) | 0.6 | u | u | 0.4% | u
Cc1ccc(Cn2cccc2/C=N/NC(=S)Nc2ccc(C)cc2)cc1 | 67.9 | 4.61µM* | -21.0% | u | 6.51µM*
CN(C)S(=O)(=O)c1cccc(-c2nn(-c3ccccc3)cc2/C=C2\SC(=S)NC2=O)c1 | -4.5 | u | u | 10.3µM* | u
Nc1nc(Sc2ccc([N+](=O)[O-])c3nonc23)c2[nH]cnc2n1 | -118.7* | 1.84µM* | 4.61µM* | 1.84µM* | 3.26µM*
Cn1nc(-c2ccc(Cl)cc2)c2cc(C(=O)N3CCCC3)sc21 | -15.9 | 18.4µM* | -2.4% | -2.9% | 23.1µM*
CCOc1ccc(NC(=O)Cn2c(=O)oc3cc(S(=O)(=O)N4CCCCCC4)ccc32)cc1 | x | 20.6µM* | x | x | 20.6µM*
CCOc1ccc(C2C(C(=O)Nc3ccccc3)=C(C)Nc3nc(-c4ccccc4Cl)nn32)cc1OC (configuration not stated) | x | u | x | x | 18.4µM*
Cc1cc(C(=O)NCc2ccc(Cl)cc2)c2c(C)nn(-c3ccccc3)c2n1 | x | -2.3% | x | x | -16.5%
COc1ccc(-c2cc(=O)[nH]c(N3CCN(Cc4ccccc4)CC3)n2)cc1 | -6.9 | u | -2.5% | -1.9% | u
COc1cc(/C=c2/sc3nc(-c4ccccc4)c(-c4ccccc4)n3c2=O)cc(OC)c1OC | 3.0 | 6.51µM* | 1.0% | -0.4% | 10.3µM*
CC1(c2ccc(Cl)cc2Cl)NC(=O)N(CC(=O)NCCC2=CCCCC2)C1=O (configuration not stated) | u | u | 0.8% | 1.5% | u

Screening data: PubChem BioAssay, National Center for Advancing Translational Sciences (NCATS)
